The test system of the first experiment is PXR homodimer (NR concentration 270 nM). The experiment is described as follows: PBM binding z-score (relative to random genomic background probes); higher = stronger binding; sequences stand for … in GC…GCGATTGACAGCGTAGAATGAAGG
A digest of the protocol:
(§1)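 For binding z-scores, the reference was random background probes on custom Agilent 4×180K protein-binding microarrays. These arrays were incubated 1 h with ligand-free nuclear receptor dimers in PBS pH 7.4, 2% milk, 0.02% Triton X-100, 1 mM DTT, 0.2 mg/mL BSA and 0.4 mg/ml salmon testes DNA. Fluorescence was scanned after antibody detection of each partner (one per run) and regression-normalized.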
CGAACTAGGTAACCAGGACAGTGAAGAGGTTGGA yielded a PBM binding z-score of 0.0727.
Still for that read-out and setting: the value for CGAACTAGGTCAAAGGACAGTTAAAGGCGACGTA was 0.165; that for CGAACTAGGTCAAAGGACAGTGCAAGGCGACGTA was -0.108.
Same read-out and setting: the value for CGAACTAGGTTACCAGGACAGTGAAGAGGTTGGA was -0.211.
For the sequence CGAACTAGGTCACCAGGAGAGTGAAGAGGTTGGA, the PBM binding z-score is -0.0382.
Still for that read-out and setting: the value for ATATGTAGGTTAGGGTCATCCAGAAAGTAGGGAA was 1.88.
On the same count and under the same terms, the value for CGAACTAGGTCACCCGGACAGTGAAGAGGTTGGA was 0.0197; that for ATATGTAGGTTTGGGTCATTCAGAAAGTAGGGAA was 1.25; that for CGAACTAGGTCAAAGGACAGGGAAAGGCGACGTA was -0.253.
On the same count and under the same terms, the value for CGAACTAGGTCACAGGACAGTGAAAGGCGACGTA was -0.238; that for CGAAATAGGTCACCAGGACAGTGAAGAGGTTGGA was 0.221; that for CGAACTAGGTCGAAGGACAGTGAAAGGCGACGTA was -0.851.
On to CGAACTAGTTCAAAGGACAGTGAAAGGCGACGTA, for which the PBM binding z-score is 0.322.
ATATGTAGGTTATGGTCATTCAGAAAGTAGGGAA returned a PBM binding z-score of 0.449.
For the sequence CGAACTAGGTTAAAGGACAGTGAAAGGCGACGTA, the PBM binding z-score is -0.159.
As for CGAACTAGGTCAAAGGACAGAGAAAGGCGACGTA, the PBM binding z-score was -0.306.
Same read-out and setting: as for CGAACTAGGTCACCAGGACAGTGATGAGGTTGGA, the figure is 0.423.
Same read-out and setting: the value for ATATGTAGGTTAGGGTCATGCAGAAAGTAGGGAA was 1.01; that for CGAACTAGGTCAAAGGACAGTGACAGGCGACGTA was 0.0588; that for CGTACTAGGTCAAAGGACAGTGAAAGGCGACGTA was 0.0831.
On to ATACGTAGGTTAGGGTCATTCAGAAAGTAGGGAA, for which the PBM binding z-score was determined as 1.89.
Still for that read-out and setting: as for ATATGTAGGTTAGGGTCATTAAGAAAGTAGGGAA, the figure is 1.85; as for CGAACTAGGTGACCAGGACAGTGAAGAGGTTGGA, -0.15.
Same read-out and setting: as for CGAACTAGGTCATAGGACAGTGAAAGGCGACGTA, the figure is -0.212; as for CGAGCTAGGTCAAAGGACAGTGAAAGGCGACGTA, -0.591.
Still for that read-out and setting: as for ATATGTAGGTGAGGGTCATTCAGAAAGTAGGGAA, the figure is 1.81; as for ATAGGTAGGTTAGGGTCATTCAGAAAGTAGGGAA, 3.11; as for AGATGTAGGTTAGGGTCATTCAGAAAGTAGGGAA, 3.03.
AAATGTAGGTTAGGGTCATTCAGAAAGTAGGGAA: the PBM binding z-score turned out to be 2.29.
The same measure, in the same setting: as for CGAACTAGGTCAAAGGAAAGTGAAAGGCGACGTA, the figure is -0.0237; as for CGAACTAGGTCACCAGGACATTGAAGAGGTTGGA, 0.175.
For the sequence CGAACTAGGTCAAAGGACAGTCAAAGGCGACGTA, the PBM binding z-score was -0.21.
With CGAAATAGGTCAAAGGACAGTGAAAGGCGACGTA, the PBM binding z-score was -0.0747.
On the same count and under the same terms, the value for ATATGAAGGTTAGGGTCATTCAGAAAGTAGGGAA was 2.32; that for ATATGTGGGTTAGGGTCATTCAGAAAGTAGGGAA was 3.66.
The same measure, in the same setting: the value for CGAACTAGGTCAAAGGACAGTAAAAGGCGACGTA was 0.0773.
The same measure, in the same setting: the value for ATATGTAGGTTAGGGGCATTCAGAAAGTAGGGAA was 1.48; that for CGAACTAGGTCACCAGGCCAGTGAAGAGGTTGGA was -0.53; that for CGAACTAGGTCACCAAGACAGTGAAGAGGTTGGA was -0.2.

The next experiment relates to RARa:RXR (NR concentration 270 nM, RXRa partner concentration 90 nM). The experiment is described as above. The method in brief:
as §1
The sequence CGAACTAGGTAACCAGGACAGTGAAGAGGTTGGA displayed a PBM binding z-score of -0.0151.
The same measure, in the same setting: as for CGAACTAGGTCAAAGGACAGTTAAAGGCGACGTA, the figure is 2.42; as for CGAACTAGGTCAAAGGACAGTGCAAGGCGACGTA, 2.14; as for CGAACTAGGTTACCAGGACAGTGAAGAGGTTGGA, 0.296.
Still for that read-out and setting: as for CGAACTAGGTCACCAGGAGAGTGAAGAGGTTGGA, the figure is 2.45; as for ATATGTAGGTTAGGGTCATCCAGAAAGTAGGGAA, 5.12; as for CGAACTAGGTCACCCGGACAGTGAAGAGGTTGGA, 2.64.
On to ATATGTAGGTTTGGGTCATTCAGAAAGTAGGGAA, for which the PBM binding z-score amounted to 2.47.
On the same count and under the same terms, the value for CGAACTAGGTCAAAGGACAGGGAAAGGCGACGTA was 2.37; that for CGAACTAGGTCACAGGACAGTGAAAGGCGACGTA was 2.22.
On the same count and under the same terms, the value for CGAAATAGGTCACCAGGACAGTGAAGAGGTTGGA was 3.82; that for CGAACTAGGTCGAAGGACAGTGAAAGGCGACGTA was -0.0163.
On the same count and under the same terms, as for CGAACTAGTTCAAAGGACAGTGAAAGGCGACGTA, the figure is 0.253.
Sequence ATATGTAGGTTATGGTCATTCAGAAAGTAGGGAA had a PBM binding z-score of 1.17.
The same measure, in the same setting: the value for CGAACTAGGTTAAAGGACAGTGAAAGGCGACGTA was 0.0562.
Still for that read-out and setting: as for CGAACTAGGTCAAAGGACAGAGAAAGGCGACGTA, the figure is 2.31.
The same measure, in the same setting: as for CGAACTAGGTCACCAGGACAGTGATGAGGTTGGA, the figure is 2.69.
ATATGTAGGTTAGGGTCATGCAGAAAGTAGGGAA yielded a PBM binding z-score of 5.05.
On the same count and under the same terms, the value for CGAACTAGGTCAAAGGACAGTGACAGGCGACGTA was 2.47.
Still for that read-out and setting: the value for CGTACTAGGTCAAAGGACAGTGAAAGGCGACGTA was 2.27.
Same read-out and setting: the value for ATACGTAGGTTAGGGTCATTCAGAAAGTAGGGAA was 4.85; that for ATATGTAGGTTAGGGTCATTAAGAAAGTAGGGAA was 4.79; that for CGAACTAGGTGACCAGGACAGTGAAGAGGTTGGA was 0.228.
CGAACTAGGTCATAGGACAGTGAAAGGCGACGTA returned a PBM binding z-score of 2.17.
CGAGCTAGGTCAAAGGACAGTGAAAGGCGACGTA displayed a PBM binding z-score of 2.39.
Sequence ATATGTAGGTGAGGGTCATTCAGAAAGTAGGGAA displayed a PBM binding z-score of 3.81.
Same read-out and setting: as for ATAGGTAGGTTAGGGTCATTCAGAAAGTAGGGAA, the figure is 5.48; as for AGATGTAGGTTAGGGTCATTCAGAAAGTAGGGAA, 5.13; as for AAATGTAGGTTAGGGTCATTCAGAAAGTAGGGAA, 4.78.
The sequence CGAACTAGGTCAAAGGAAAGTGAAAGGCGACGTA displayed a PBM binding z-score of 1.65.
Same read-out and setting: as for CGAACTAGGTCACCAGGACATTGAAGAGGTTGGA, the figure is 2.53.
In the case of CGAACTAGGTCAAAGGACAGTCAAAGGCGACGTA, the PBM binding z-score turned out to be 2.49.
Still for that read-out and setting: as for CGAAATAGGTCAAAGGACAGTGAAAGGCGACGTA, the figure is 3.92.
Still for that read-out and setting: as for ATATGAAGGTTAGGGTCATTCAGAAAGTAGGGAA, the figure is 5.28; as for ATATGTGGGTTAGGGTCATTCAGAAAGTAGGGAA, 5.02.
Still for that read-out and setting: the value for CGAACTAGGTCAAAGGACAGTAAAAGGCGACGTA was 2.09; that for ATATGTAGGTTAGGGGCATTCAGAAAGTAGGGAA was 1.52; that for CGAACTAGGTCACCAGGCCAGTGAAGAGGTTGGA was 2.73.
On to CGAACTAGGTCACCAAGACAGTGAAGAGGTTGGA, for which the PBM binding z-score was found to be 1.99.

For the origin of these results see the supplement of paper PMC6555819.
